MITF TRPM1 inh: reduces MITF-dependent TRPM1 promoter luciferase signal; 330,000 tested, 0.83% active; inhibition, % at 12.5 µM; SK-MEL-5 TRPM1 promoter luciferase, 24 h;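 active = mean inhibition across replicates of 60% or more, whatever share of single replicates reaches that level; inconclusive = some that reach 60%, reason not given; inactive = mean inhibition across replicates below 60%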
aSyn 5UTR inh: MLPCN primary screen, SNCA 5' untranslated region. inhibition, % (tested at 7.5 µM). 300,000 tested, 0.82% active. alpha-synuclein 5'UTR reporter, inhibitor activity; in the data active = inhibition above about 60%; inconclusive = no clear call, values can overlap the other calls;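 also: H4 neuroglioblastoma cells stably carrying SNCA 5'UTR luciferase fusion; 0% = DMSO wells and 100% = positive control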
PAX8 inh HTS: PAX8 transcriptional activity inhibition; RMG-I TPO-luciferase reporter, SteadyGlo, 24 h; inhibition, % at 12.6 µM; 360,000 tested, 1.2% active; AID 652154;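 active = mean replicate inhibition at least 60% with every replicate also reaching 60%; inconclusive = only one of the two criteria is met; inactive = mean below 60% and not all replicates reaching 60%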;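 also: luciferase light reporting Pax8 driven TPO promoter activity; plate controls were median of neutral control wells for no effect and mitoxantrone controls for full effect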
Shn3 3UTR inh: reduces Shn3 3'UTR luciferase signal in osteoblasts; Clone20 osteoblast Shn3 3'UTR firefly luciferase, 24 h; inhibition, % at 12.5 µM; 360,000 tested, 0.52% active;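 active = mean inhibition of at least 75% with every replicate also reaching 75%; inconclusive = mean inhibition at least 75% but some replicate below; inactive = mean inhibition below 75%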;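 also: 0% = median of neutral control wells and 100% = pilot-screen positive control compound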
LMP1 NFkB inh: reduces LMP1-driven NF-kappaB luciferase signal. LMP1-induced NF-kappaB luciferase reporter cells, luminescence. inhibition, % at 12.5 µM. 350,000 tested, 0.69% active. AID 504558; in the data active = inhibition above about 41%; inconclusive = no clear call, values can overlap the other calls;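 also: 0% = neutral control wells and 100% = reference inhibitor control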
Active calls of the source: *; u = inconclusive; x = no result given. In the library only some 2.1% were active in any assay of this set; here they are far more common.

SMILES | MITF TRPM1 inh | aSyn 5UTR inh | PAX8 inh HTS | Shn3 3UTR inh | LMP1 NFkB inh
COc1ccccc1C(=O)NC1CCN(C(=O)Nc2ccc(C)cc2)CC1 | 5.5 | 31.5 | 4.1 | 15.0 | 8.0
Cc1cccc(-n2cc(-c3ccccc3)c3c(N4CCOCC4)ncnc32)c1 | 8.5 | 43.2 | 67.6* | 25.1 | 8.3
Cc1cccc(-c2ccc([C@H]3[C@@H](CO)N4CCCCN(C(=O)c5cccnc5)C[C@@H]34)cc2)c1 | x | x | -13.3 | x | x
CCOC(=O)C(=CNc1ccc(-c2ccco2)c(Cl)c1)C(=O)OCC | 7.6 | -30.2 | -24.6 | -8.7 | 47.3*
CN1CCN(C(=O)[C@@H]2[C@@H](CO)[C@@H]3Cn4c(ccc(C5=CCCC5)c4=O)[C@@H]3N2Cc2nccs2)CC1 | x | x | -14.5 | x | x
CCOC(=O)c1sc2nc(CSc3ccccc3)nc(N3CCC(C(N)=O)CC3)c2c1C | 13.7 | 17.7 | 12.8 | 31.8 | 6.5
C[C@@H]1CN([C@H](C)CO)C(=O)c2cc(NS(=O)(=O)c3cccs3)ccc2O[C@@H](C)CCCCO[C@H]1CN(C)Cc1ccc(Cl)c(Cl)c1 | x | x | 75.0* | x | x
O=C(Nc1cccc(O)c1)C(=O)Nc1ccccn1 | 0.8 | 34.1 | 67.5* | 11.7 | 0.7
O=c1c2cccnc2n(-c2ccccc2)n1Cc1ccc(Cl)cc1 | 7.2 | -0.3 | -2.2 | -0.7 | 1.6
C[C@H]1CN([C@@H](C)CO)C(=O)Cc2cc(NC(=O)Nc3ccc(F)cc3)ccc2O[C@H]1CN(C)Cc1ccc(Cl)c(Cl)c1 | x | x | 110.5* | x | x
CCOC(=O)c1c(C)n(-c2ccc(C)cc2)c2ccc(OCC(O)CNCCCO)cc12 (stereo not drawn) | 70.1* | x | 30.5 | -1.2 | 0.5
O=C(Nc1ccc2c(c1)OCCO2)NC1(C(F)(F)F)Oc2ccccc2O1 | x | 62.5* | -77.5 | 61.6 | 5.3
CCc1ccc(C(=O)COC(=O)c2cccc(N3C(=O)c4c(C)nc5ccccc5c4C3=O)c2)cc1 | 8.2 | 43.0 | -19.4 | -16.8 | 44.5*
c1ccc(CN2CCC(Nc3nc(-c4ccccc4)nc4ccccc34)CC2)cc1 | 4.8 | 72.0* | x | 33.4 | -47.7
CCC(CO)(CO)N(CC(=O)Nc1ccc(OC)cc1)CC(=O)Nc1ccc(OC)cc1 | 2.1 | -8.2 | 15.0 | -3.5 | -24.5
O=C(COC(=O)C(Cc1ccccc1)NC(=O)c1ccco1)NC1CC1 (stereo not drawn) | 3.0 | -2.2 | x | 4.6 | -7.6
O=C(Nc1cccc(-c2nc3ccccc3[nH]2)c1)c1cccc(NC(=O)c2ccco2)c1 | 87.4* | -21.8 | x | 42.4 | -1.3
COc1cc(C(=O)Nc2ccc3ccccc3c2)cc(OC)c1OC | x | 88.5* | -29.8 | x | x
CCN(CC)CCNc1ccnc2cc(Cl)ccc12 | -11.0 | -61.7 | x | 22.7 | -9.2
O=C(Nc1nc(-c2ccccn2)cs1)c1cc(Cl)ccc1[N+](=O)[O-] | 79.3* | 115.9* | 80.5* | 97.0* | u
COc1ccc(C(=O)Nc2ccc(Cl)c(S(=O)(=O)N3CCOCC3)c2)cc1 | 11.5 | x | 33.2 | 30.3 | 18.0
Cc1ccc2nc(NC(=O)CSCC(=O)OCC(=O)c3ccc(Br)cc3)sc2c1 | 49.0 | 82.9* | 24.3 | 64.5 | 29.1
O=C(Cc1csc(Nc2nc(=S)[nH]c3ccccc23)n1)NCCCN1CCN(c2ccccc2F)CC1 | 66.3* | 91.5* | 65.0* | -2.1 | -31.1
COc1cccc(NC(=O)CN(C)C(=O)C2CC(=O)N(CCc3ccc(OC)c(OC)c3)C2)c1 (stereo not drawn) | x | x | -0.7 | 5.4 | -3.7
CCN(CC)CCNC(=O)c1cc(-c2cccnc2)nc2ccc(S(=O)(=O)N3CCC(C)CC3)cc12 | 88.3* | -16.6 | 20.0 | 11.4 | -10.5
SMILES | MITF TRPM1 inh | aSyn 5UTR inh | PAX8 inh HTS | Shn3 3UTR inh | LMP1 NFkB inh
C[C@@H]1CN([C@@H](C)CO)C(=O)c2c(c3ccccc3n2C)-c2ccccc2CO[C@H]1CN(C)S(=O)(=O)c1cccc(F)c1 | x | x | 86.8* | x | x
CN1OC[C@@H]2CN[C@H](c3ccc(-c4cc5ccccc5o4)cc3)C[C@@H]21 | x | x | x | 84.9 | 79.8*
Cc1cc(C)n(CC(=O)N/N=C/c2ccc([N+](=O)[O-])s2)n1 | 47.3 | -16.8 | 39.3 | -0.8 | -5.5
Cc1cnc(CNC(=O)c2csc([C@H]3C[C@H](O)[C@@H](CO)O3)n2)cn1 | x | x | 1.3 | 2.3 | x
N#Cc1ccccc1Sc1ccccc1C(=O)OCC(=O)NC12CC3CC(CC(C3)C1)C2 | -0.9 | 0.7 | -3.2 | 6.9 | 15.7
C[C@@H]1CCCCO[C@@H](CN(C)Cc2ccc(C(F)(F)F)cc2)[C@@H](C)CN([C@@H](C)CO)C(=O)c2cc(NC(=O)Nc3ccc(C(F)(F)F)cc3)ccc2O1 | x | x | 7.9 | x | x
CCCc1cc(=O)[nH]c(=S)[nH]1 | 9.0 | -7.1 | -21.7 | 33.1 | -3.4
CCN=C(Nc1cccc(F)c1)SC1CC(=O)N(c2ccc(OC)cc2)C1=O (stereo not drawn) | -4.4 | -1.4 | x | 7.2 | -4.8
O=C(O)c1ccc(N/N=C/c2ccc(OC(=O)c3cccc(Cl)c3)cc2)cc1 | 78.0* | 76.0* | 86.1* | 19.0 | 60.6*
CCOc1ccc(N2CC(C(=O)NCCc3ccccc3)CC2=O)cc1 (stereo not drawn) | 8.8 | 6.9 | 4.0 | -7.7 | -3.2
O=C(Nc1ccncc1)c1cncc(Br)c1 | 16.5 | -0.3 | x | -18.2 | -1.5
CCCNC(=O)N(C)C[C@@H]1Oc2cc(C3=CCCCC3)ccc2S(=O)(=O)N([C@H](C)CO)C[C@@H]1C | x | x | -2.1 | x | x
CCCCCCN(C(=O)CCCCCN1C(=O)NC(c2ccc(-c3ccccc3)cc2)C(C(=O)OCc2ccccc2)=C1C)C(C(=O)NCCCC)c1ccccn1 (stereo not drawn) | x | 23.7 | 79.6* | x | x
O=c1cc(-c2nn[nH]n2)[nH]c(=O)[nH]1 | -0.2 | x | x | -2.3 | -3.7
C[C@@H]1CN([C@@H](C)CO)C(=O)Cc2cc(NC(=O)Cc3cn(C)c4ccccc34)ccc2O[C@H]1CN(C)Cc1ccc2c(c1)OCO2 | x | x | 37.6 | x | x
Cc1ccc(S(=O)(=O)Oc2ccc(/C=C(/NC(=O)c3ccccc3)C(=O)NC(C)C(=O)O)cc2)cc1 (stereo not drawn) | -18.8 | 9.1 | -4.8 | -0.5 | -7.3
CN(C)CCCN(C(=O)c1ccc(S(=O)(=O)N(C)Cc2ccccc2)cc1)c1nc2cc3c(cc2s1)OCO3 | 85.1* | 46.6 | 4.8 | -24.2 | -4.0
CC(C)OC(=O)c1c(NC(=O)CCC(=O)O)sc2c1CCCCC2 | 0.1 | 15.3 | 3.7 | 8.3 | -4.9
O=C1C(Cl)=C(Nc2ccc(O)cc2)C(=O)c2ccccc21 | 97.0* | -59.2 | 48.5 | 91.8* | 61.4*
Cc1nc(SCc2nc3cc(Cl)c(F)cc3[nH]2)c2oc3ccccc3c2n1 | 14.3 | x | 87.4* | 23.6 | 18.7
CCN(CC)CCOC(=O)CCc1cccc2ccccc12 | 3.2 | 10.2 | x | 1.8 | 1.7
CN(C)c1ncnc2c1nnn2C1OC(CO)C(O)C1O (stereo not drawn) | x | x | 91.1* | -31.3 | -64.2
CCCCCCCCOC(=O)c1c(CSC(=N)N)n(C)c2cc(Br)c(OC(C)=O)cc12 | x | u | 33.2 | -13.0 | x
O=C(Nc1cccc(F)c1)N1CCCCN2[C@@H](CO)[C@@H](c3ccc(-c4ccccc4F)cc3)[C@@H]2C1 | x | x | 113.7* | x | x
C[C@@H]1CN([C@H](C)CO)C(=O)c2cc(NC(=O)Nc3ccccc3)ccc2O[C@@H]1CN(C)C(=O)Nc1ccccc1 | x | x | 1.4 | x | x

High-throughput results: PubChem, Broad Institute
